JMJD2A Tudor – qHTS Assay for Inhibitors of JMJD2A-Tudor Domain. Lysine-specific demethylase 4A (Homo sapiens), O75164. AlphaScreen JMJD2A-Tudor / H3K4me3 peptide binding. Potency, µM (titrated, usually from 114 µM), without a hit: at the top dose activity change, negative = inhibition, hits mostly inhibitors. 390,000 tested, 4.4% active. AID 504339, 2011; note: % is set by controls: 0 for no effect and ±100 for the full control effect; nearly all actives have a fitted effect of over 50% in size
HP1b binding inh – HTS for Inhibitors of HP1-beta Chromodomain Interactions with Methylated Histone Tails. Potency, µM (series often up to 114 µM), for inactives: top-dose activity change, negative = inhibition, hits mostly inhibitors. 390,000 tested, 0.56% active. Chromobox protein homolog 1 (Homo sapiens), P83916. AlphaScreen HP1-beta / biotin-H3K9me3 peptide binding; note: nearly all actives have a fitted effect of over 70% in size
Target sequence (P83916 whole entry, looked up): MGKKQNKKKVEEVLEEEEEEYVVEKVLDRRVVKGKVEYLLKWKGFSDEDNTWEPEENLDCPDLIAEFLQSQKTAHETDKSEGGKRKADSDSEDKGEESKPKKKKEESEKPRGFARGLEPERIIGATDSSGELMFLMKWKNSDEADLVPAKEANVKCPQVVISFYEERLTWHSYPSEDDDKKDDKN
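Compound inhibition of the preformed complex between 50 nM HP1-beta and 50 nM biotinylated H3K9me3 peptide was read by AlphaScreen. Buffer was PBS pH 7.4 with 0.01% Tween-20. Incubations ran 30 min at room temperature, with 10 ug/mL donor/acceptor beads.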
G9a block – qHTS Assay for Inhibitors of Histone Lysine Methyltransferase G9a | Histone-lysine N-methyltransferase EHMT2 (Homo sapiens), Q96KQ7 | G9a H3K9 monomethylation, AlphaScreen, 2 h | Potency, µM (doses to about 102 µM), without a hit: top-dose activity, negative = inhibition, actives largely listed as inhibitors | 350,000 tested, 8.8% active | AID 504332, 2011; note: % is set by controls: 0 for no effect and ±100 for the full control effect; nearly all actives have a fitted effect of over 75% in size
Target sequence (Q96KQ7 913-1193 limits assumed): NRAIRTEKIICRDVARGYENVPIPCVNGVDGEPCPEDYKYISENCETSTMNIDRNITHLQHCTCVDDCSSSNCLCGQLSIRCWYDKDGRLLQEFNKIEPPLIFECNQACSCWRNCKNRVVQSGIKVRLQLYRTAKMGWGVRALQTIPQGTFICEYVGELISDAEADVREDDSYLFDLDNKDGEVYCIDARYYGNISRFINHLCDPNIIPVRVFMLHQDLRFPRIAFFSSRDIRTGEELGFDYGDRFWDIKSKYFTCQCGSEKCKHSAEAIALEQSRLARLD
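G9a (20 nM) was preincubated 15 min with compound, then reacted 2 h at room temperature with 500 nM biotin-H3K9 peptide and 20 µM SAM. Monomethyl-H3K9 detected by AlphaScreen using anti-H3K9me1 antibody.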
GLS inhibitor – qHTS for Inhibitors of Glutaminase (GLS). Potency, µM (top dose mostly 45.5 µM), for inactives: at the highest dose activity change, negative = inhibition, actives largely listed as inhibitors. GLS enzymatic activity, qHTS titration. Glutaminase kidney isoform, mitochondrial (Homo sapiens), O94925. 410,000 tested, 0.21% active; note: % is set by controls: 0 for no effect and ±100 for the full control effect
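hKGA; 45 mM KH2PO4 pH 8.2 + 0.02% Tween-20; cpd via pin tool; 1 mM Gln soln; GluOx/HRP/Amplex Red; RT 30 min; fluor. t0 & final.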
BAZ2B inh – qHTS Assay for Inhibitors of BAZ2B. Bromodomain adjacent to zinc finger domain protein 2B (Homo sapiens), Q9UIF8. AlphaScreen BAZ2B-H3K14Ac peptide displacement. Potency, µM (top dose mostly 114 µM), for the others: top-dose activity change, negative = inhibition, hits mostly inhibitors. 360,000 tested, 4.4% active. AID 504333, 2011; note: % is set by controls: 0 for no effect and ±100 for the full control effect; nearly all actives have a fitted effect of over 60% in size
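AlphaScreen displacement of biotin-H3(5-23)K14Ac peptide (50 nM final) from BAZ2B (50 nM final) in PBS pH 7.4, 0.01% Tween-20; complex preformed 30 min RT, then compounds (top 110 uM) 30 min RT, beads 20 min dark.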
* = called active by the depositor; [ ] = remark or other dose. Sampled rows, rich in hits. Any-hit rate of the full collection: about 10%. Calls come from the whole dose curve; as a rule, active = well fitted curve in the direction sought with a large enough effect; inconclusive = small, poorly fitted or top-dose-only effect, or another doubt; inactive = no such curve, though single readings can be large; an effect the other way counts as inactive or inconclusive. Potency is the fitted concentration of half-maximal effect.

How did Nc1nc(NCCCN2CCOCC2)nc(Nc2ccccc2F)c1[N+](=O)[O-] do in these assays?
JMJD2A Tudor: -27%; HP1b binding inh: 7%; G9a block: -34%; GLS inhibitor: 14%; BAZ2B inh: -4%

How did COc1ccc(Nc2c3ccccc3nc3ccccc23)cc1 do in these assays?
JMJD2A Tudor: inconclusive; HP1b binding inh: -20%; G9a block: 40µM*; GLS inhibitor: 2%; BAZ2B inh: inconclusive

Results for Cc1c(C=O)c(Cl)n(C)c(=O)c1C#N ?
JMJD2A Tudor: 79µM*; HP1b binding inh: 12%; G9a block: 40µM*; GLS inhibitor: 2%; BAZ2B inh: 56µM*

How did O=C(NCC1CCC(C(=O)O)CC1)c1cccnc1 (configuration not stated) do in these assays?
JMJD2A Tudor: -8%; HP1b binding inh: 29%; G9a block: -4%; GLS inhibitor: 3%; BAZ2B inh: 1%

How did Cn1c(CSc2nc3ccccc3s2)n[nH]c1=S do in these assays?
JMJD2A Tudor: 32µM*; HP1b binding inh: -27%; G9a block: 2.5µM*; GLS inhibitor: 7%; BAZ2B inh: 10%

What do the screens show for `CCN1CCN(c2ccc(S(=O)(=O)N3CCCCC3)cc2NC(=O)/C=C/c2ccc([N+](=O)[O-])cc2)CC1`?
JMJD2A Tudor: inconclusive; HP1b binding inh: inconclusive; G9a block: 18µM*; GLS inhibitor: 8%; BAZ2B inh: inconclusive

Results for N#CC1=C(SCC(N)=O)NC2=C(C(=O)c3ccccc32)C1c1ccc(Cl)cc1 (configuration not stated) ?
JMJD2A Tudor: -34%; HP1b binding inh: 21%; G9a block: 50µM*; GLS inhibitor: -22%; BAZ2B inh: -2%

How did C=C(C)COc1ccc(-c2nc(N)ncc2-c2ccc(Cl)cc2)c(O)c1 do in these assays?
JMJD2A Tudor: inconclusive; HP1b binding inh: 20%; G9a block: -41%; GLS inhibitor: -5%; BAZ2B inh: inconclusive

How did S=C1NNC2(CC3CC2C2CCCC32)NN1 (configuration not stated) do in these assays?
JMJD2A Tudor: inconclusive; HP1b binding inh: -5%; G9a block: 1.8µM*; GLS inhibitor: 10%; BAZ2B inh: -23%

Results for CCOc1cc(/C=N/NC(N)=O)cc(Br)c1OCc1ccccc1F ?
JMJD2A Tudor: -30%; HP1b binding inh: 15%; G9a block: -23%; GLS inhibitor: 6%; BAZ2B inh: -1%

What do the screens show for `CCC(CO)Oc1cc(NCc2cccc(C)c2)c2ncn(C(C)C)c2c1` (configuration not stated)?
JMJD2A Tudor: inconclusive; HP1b binding inh: 30%; GLS inhibitor: 21%

How did Cc1nc(SCc2ccc([N+](=O)[O-])cc2)n[nH]1 do in these assays?
JMJD2A Tudor: 1%; HP1b binding inh: 13%; G9a block: -9%[0.501 µM]; GLS inhibitor: 7%; BAZ2B inh: 4%

Results for CCOc1c(Br)cc(CNc2ccc(N3CCOCC3)cc2)cc1OC ?
JMJD2A Tudor: 50µM*; HP1b binding inh: inconclusive; G9a block: 11µM*; GLS inhibitor: 68%; BAZ2B inh: 25µM*

Results for O=C(NC(=S)N1CCCc2ccccc21)c1ccc(Br)cc1 ?
JMJD2A Tudor: inconclusive; HP1b binding inh: 1%; G9a block: 45µM*; GLS inhibitor: 4%; BAZ2B inh: -32%

What do the screens show for `NC1=NC2(CCCCC2)n2c(nc3ccccc32)N1`?
JMJD2A Tudor: 3%; HP1b binding inh: 36%; G9a block: inconclusive; GLS inhibitor: 7%; BAZ2B inh: 13%

Results for O=C(NCC(F)(F)F)c1nn(Cc2ccccc2)c(=O)c2ccccc12 ?
JMJD2A Tudor: -6%; HP1b binding inh: 22%; G9a block: 1%; GLS inhibitor: 14%; BAZ2B inh: -2%

What do the screens show for `O=C(CSc1cn(CCNC(=O)c2ccccc2)c2ccccc12)NCc1ccco1`?
JMJD2A Tudor: inconclusive; HP1b binding inh: 17%; G9a block: 40µM*; GLS inhibitor: 2%; BAZ2B inh: inconclusive

Screens from PubChem BioAssay.
